This note sets out measurements from PubChem BioAssay AID651919 (Sanford-Burnham Center for Chemical Genomics, 2012).

Each structure is given as a SMILES string. Values joined by “and” are separate entries in the source; they are usually repeats but may differ in a detail not shown here. Equal values may be shown once.

In general, inhibition refers to the relative decrease from the control value, in per cent.

C-X-C chemokine receptor type 6 (Homo sapiens), sequence (O00574 whole entry, looked up): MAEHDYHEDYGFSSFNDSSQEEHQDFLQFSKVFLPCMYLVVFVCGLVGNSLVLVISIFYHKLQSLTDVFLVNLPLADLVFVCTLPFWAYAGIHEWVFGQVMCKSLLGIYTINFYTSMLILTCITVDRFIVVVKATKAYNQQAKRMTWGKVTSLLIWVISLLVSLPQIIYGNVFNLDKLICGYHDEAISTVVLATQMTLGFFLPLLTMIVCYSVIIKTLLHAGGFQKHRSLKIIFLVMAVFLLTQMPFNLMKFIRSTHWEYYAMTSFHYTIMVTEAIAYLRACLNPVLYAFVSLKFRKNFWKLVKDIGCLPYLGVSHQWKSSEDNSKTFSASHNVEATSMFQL

The experiment addresses C-X-C chemokine receptor type 6 (Homo sapiens) (UniProt O00574). The experiment is described as follows: CXCR6 and CXCR5 receptor antagonist panel, profiling panel, selectivity assay for CXCR6 antagonist project, cell-based, CHO-K1 PathHunter beta-arrestin, luminescence, set 4 (AID 651919). The following applies: run 1, at 79 µM (top of the series).
For `O=C(CN1C2CCCC1CC(NC(=O)c1ccc3c(c1)OCO3)C2)Nc1ccccc1` (centres undefined), the inhibition came out at 12.3%.
Next, `COc1ccc(C(=O)NC2CC3CCCC(C2)N3CC(=O)Nc2ccc(C)cc2)cc1` (centres undefined): 13.2%; `COc1cc(OC)cc(C(=O)NC2CC3CCCC(C2)N3CC(=O)Nc2ccc(Cl)cc2)c1` (centres undefined): 5.14%; `COc1ccc(NC(=O)CN2C3CCCC2CC(NC(=O)c2ccc(OC)c(OC)c2)C3)cc1` (centres undefined): 12.2%.
As to `COc1ccc(C(=O)NC2CC3CCCC(C2)N3CC(=O)Nc2ccc(F)cc2)cc1` (centres undefined), the inhibition was -4.57%.
For the compound `COc1ccc(C(=O)NC2CC3CCCC(C2)N3CC(=O)Nc2ccc(Cl)cc2)cc1OC` (centres undefined), the inhibition amounted to 9.09%.
`COc1cc(C(=O)NC2CC3CCCC(C2)N3CC(=O)Nc2ccccc2Cl)cc(OC)c1OC` (centres undefined): the inhibition is 99.8% and 101%.
For the compound `COc1ccc(NC(=O)CN2C3CCCC2CC(NC(=O)c2ccc4c(c2)OCO4)C3)cc1` (centres undefined), the inhibition was -0.217%.
Consider `COc1ccc(CN2C3CCCC2CC(NC(=O)c2cc(OC)c(OC)c(OC)c2)C3)cc1` (centres undefined), for which the inhibition stood at 57.9%.
Regarding `O=C(CN1C2CCCC1CC(NC(=O)c1ccc3c(c1)OCO3)C2)Nc1ccc(F)cc1` (centres undefined), the inhibition is -0.62%.
For `COc1ccc(NC(=O)CN2C3CCCC2CC(NC(=O)c2ccc(OC)cc2)C3)cc1` (centres undefined), the inhibition was -3.32%.
In the case of `COc1cc(OC)cc(C(=O)NC2CC3CCCC(C2)N3CC(=O)Nc2ccc(F)cc2)c1` (centres undefined) it was 7.92%; in that of `COc1cccc(C(=O)NC2CC3CCCC(C2)N3CC(=O)Nc2ccc(C)cc2)c1` (centres undefined), 16.6%.
For the compound `COc1ccc(C(=O)NC2CC3CCCC(C2)N3CC(=O)Nc2ccccc2)cc1` (centres undefined), the inhibition worked out at 0.75%.
Consider `COc1ccc(C(=O)NC2CC3CCCC(C2)N3CC(=O)Nc2ccc(C)cc2)cc1OC` (centres undefined), for which the inhibition came to 23.5%.
For `COc1ccc(C(=O)NC2CC3CCCC(C2)N3CC(=O)Nc2ccc(F)cc2)cc1OC` (centres undefined), the inhibition amounted to 15%.
As to `COc1ccc(NC(=O)CN2C3CCCC2CC(NC(=O)c2cc(OC)c(OC)c(OC)c2)C3)cc1` (centres undefined), the inhibition was determined as 66.4%.
In the case of `Cc1ccc(NC(=O)CN2C3CCCC2CC(NC(=O)c2ccc4c(c2)OCO4)C3)cc1` (centres undefined) it was 11.9%.
In the case of `COc1ccccc1NC(=O)CN1C2CCCC1CC(NC(=O)c1cc(OC)c(OC)c(OC)c1)C2` (centres undefined), the inhibition is 97.4%.
Next, `O=C(CN1C2CCCC1CC(NC(=O)c1ccccc1)C2)Nc1ccccc1` (centres undefined): 10.1%; `COc1cc(C(=O)NC2CC3CCCC(C2)N3CC(=O)Nc2ccc(C)cc2)cc(OC)c1OC` (centres undefined): 79%.
Next, `COc1ccc(C(=O)NC2CC3CCCC(C2)N3CC(=O)Nc2ccccc2)cc1OC` (centres undefined): 33.7%; `COc1ccc(NC(=O)CN2C3CCCC2CC(NC(=O)c2cccc(OC)c2)C3)cc1` (centres undefined): 0.669%; `COc1cc(C(=O)NC2CC3CCCC(C2)N3CC(=O)Nc2ccccc2)cc(OC)c1OC` (centres undefined): 96.3% and 90.5%.
In the case of `COc1cc(C(=O)NC2CC3CCCC(C2)N3CC(=O)Nc2ccc(Cl)cc2)cc(OC)c1OC` (centres undefined) it was 88.2%; in that of `COc1cc(OC)cc(C(=O)NC2CC3CCCC(C2)N3CC(=O)Nc2ccc(C)cc2)c1` (centres undefined), 10.9%.
On to `COc1cc(OC)cc(C(=O)NC2CC3CCCC(C2)N3CC(=O)Nc2ccccc2)c1` (centres undefined), for which the inhibition was found to be 12.4%.
In the case of `COc1cc(C(=O)NC2CC3CCCC(C2)N3CC(=O)Nc2ccc(F)cc2)cc(OC)c1OC` (centres undefined) it was 84.8%.
As for `COc1ccc(NC(=O)CN2C3CCCC2CC(NC(=O)c2cc(OC)cc(OC)c2)C3)cc1` (centres undefined), the inhibition worked out at 11.5%.
In the case of `O=C(CN1C2CCCC1CC(NC(=O)c1ccc3c(c1)OCO3)C2)Nc1ccc(Cl)cc1` (centres undefined) it was 3.65%; in that of `COc1cccc(C(=O)NC2CC3CCCC(C2)N3CC(=O)Nc2ccc(F)cc2)c1` (centres undefined), -1.02%.
In the case of `COc1cccc(C(=O)NC2CC3CCCC(C2)N3CC(=O)Nc2ccc(Cl)cc2)c1` (centres undefined), the inhibition was determined as 1.72%.
As to `COc1cccc(C(=O)NC2CC3CCCC(C2)N3CC(=O)Nc2ccccc2)c1` (centres undefined), the inhibition stood at 16.6%.
With `COc1ccc(C(=O)NC2CC3CCCC(C2)N3CC(=O)Nc2ccc(Cl)cc2)cc1` (centres undefined), the inhibition was -4.29%.
